# Biological target: TMCO6
# Test: pooled miR-30 sensor sort-seq; sequence = guide strand
# Settings: shRNA
# Also: reference of the scale not given here.
row,Sequence,sensor-assay potency score (higher = more potent)
1,TTCCTCAGCCTGTAGAAGCTGG,-0.621
2,TACTGGACAAACAAGCTTGATG,-0.998
3,AACACGCTCATCTCTGAGCTGC,-0.789
4,TTTGTAGCATGTGCTGAGGGAG,-0.612
5,TTGCAACATTTGTAGCATGTGC,-0.588

# Biological target: TMED3
# Test: as above
# Settings: shRNA
row,Sequence,sensor-assay potency score (higher = more potent)
1,TTCAACAGTAGCACCTGACTGA,0.248
2,TATTAAGGTCTTCCGCTCGGGC,-0.618
3,ATAGCAGTCAACATCGTAGTGG,-0.497
4,ATCGTCTCGCCAACAGACCAGT,-1.25
5,TACATAGCAGTCAACATCGTAG,-0.235
6,TACCACAGCAGCATCGTTCTGC,0.426
7,TACTGCTTCTTCGTTTCTCTGT,-0.244
8,TTGTCCGGCAGCTCGAAGGTGA,-0.973
9,TAGTTGTAAATGTCTTTTCAGC,-1.07
10,TAGCAGTCAACATCGTAGTGGC,-0.101
11,TTGAAAGTCAAAGTAGACGGTC,-0.0324
12,TTCGTTTCTCTGTAGATGGTGT,0.459

# Biological target: TMED9
# Test: as above
# Settings: shRNA
row,Sequence,sensor-assay potency score (higher = more potent)
1,TAACACTGTGATTCTGAGGTGC,0.27
2,TTGAGGTGCCGCATCTGCCAGA,-0.928
3,TTCACCTCCACAAACATGCCAA,-0.184
4,ATGACCATGGTCTCGTCCGGGA,-0.96
5,TGGGAAGTGAAAGTGAACCTGC,0.118
6,TTGGAGTGAAGACAGATCTGGT,-0.176
7,TCAGTAACTAAGACTCTGCAGG,-0.549
8,TTTAGCAGCAATTTCTGCATAG,-0.576
9,TTGTCATACAGCTGCGTCCGGT,-1.2
10,TTTCTGGATCTGCTCCACTTGT,-1.3
11,TATGACCATGGTCTCGTCCGGG,-0.321
12,TGTCTTTAGCAGCAATTTCTGC,-1.06

# Biological target: TMEFF2
# Test: as above
# Settings: shRNA
row,Sequence,sensor-assay potency score (higher = more potent)
1,TTAAGACATACTGAAATCGTAC,-0.191
2,TAGCATTCTCTGCATAATCTGT,-0.543
3,TTGTCTGAACTGTAGTGCCCTG,-0.73
4,TAGAACACTGTAGTCCTTTTTT,-1.55
5,TAGATCTCTTGTCTTATTCTTT,-0.31
6,TTGTTGTATTGTCTGAACTGTA,-0.51
7,TCAATATTACACACACACCAGA,-1.06
8,TATAGAACACTGTAGTCCTTTT,-0.956
9,TAGAATGCTCACACTTCCCATG,-0.607
10,TTTTTTCACAGTGTTGTCCAGT,-0.255
11,TACAGGACCGGGAACAACGTAT,-0.637

# — the OligoGym collection
